From PubChem BioAssay AID1159580 (chemical genetic matrix, 2015)
Values joined by “and” are separate entries in the source; they are usually repeats but may differ in a detail not shown here. Identical values can stand only once. Hit rate of the full screen: of about 5,500 compounds, about 2,000 (36%) were called active. About 18% were inconclusive and are not listed. The list shows a part of the results. Values without a mark were called inactive. Cut-off read from the data, not from the text of the source: active = normalized growth mostly below about 0.91 (no sharp cut-off); inconclusive = no clear call, values can overlap the other calls; inactive = mostly above about 0.92.

Assay: chemical genetic growth profiling, strain panel (AID 1159580);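 note: tested at 20 µM; growth read once vehicle control cultures reached saturation at 30 °C; 1 = growth at the plate median or of vehicle wells; lower values mean less growth of the strain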
Details: S. cerevisiae deletion strains, growth OD

With `CN(C)CCC=C1c2ccccc2C=Cc2ccccc21` the normalized growth (locus YAL013W, strain DEP1, hits give low values) was 0.995, the normalized growth (locus YAL021C, strain ccr4, hits give low values) was 0.893 (active) and the normalized growth (locus YAL026C, strain drs2, hits give low values) was 0.901 (active). It also gave a normalized growth (locus YAL030W, strain snc1, hits give low values) of 0.982, a normalized growth (locus YAL040C, strain CLN3, hits give low values) of 1.07 and a normalized growth (locus YBL061C, strain skt5, hits give low values) of 0.995. It also gave a normalized growth (locus YBR009C, strain hhf1, hits give low values) of 0.99, a normalized growth (locus YBR021W, strain FUR4, hits give low values) of 0.958 and a normalized growth (locus YBR023C, strain chs3, hits give low values) of 0.978. For the same compound, the normalized growth (locus YBR171W, strain sec66, hits give low values) was 1, the normalized growth (locus YBR229C, strain ROT2, hits give low values) was 0.995 and the normalized growth (locus YBR231C, strain swc5, hits give low values) was 0.997. The normalized growth (locus YBR279W, strain paf1, hits give low values) was 0.979, the normalized growth (locus YCL011C, strain gbp2, hits give low values) was 0.984 and the normalized growth (locus YCL016C, strain dcc1, hits give low values) was 0.954. The normalized growth (locus YCL029C, strain bik1, hits give low values) was 1, the normalized growth (locus YCL061C, strain MRC1 (second series), hits give low values) was 0.999 and the normalized growth (locus YCL061C, strain MRC1, hits give low values) was 0.992. The normalized growth (locus YCL069W, strain vba3, hits give low values) was 0.993, the normalized growth (locus YCR088W, strain abp1, hits give low values) was 0.998 and the normalized growth (locus YDL005C, strain med2, hits give low values) was 0.991. It also gave a normalized growth (locus YDL035C, strain GPR1, hits give low values) of 0.954, a normalized growth (locus YDL040C, strain nat1, hits give low values) of 0.967 and a normalized growth (locus YDL074C, strain BRE1, hits give low values) of 0.956. The normalized growth (locus YDL101C, strain DUN1, hits give low values) was 1.02, the normalized growth (locus YDL134C, strain PPH21, hits give low values) was 0.996 and the normalized growth (locus YDL185W, strain tfp1, hits give low values) was 0.949. The normalized growth (locus YDL192W, strain arf1, hits give low values) was 0.988, the normalized growth (locus YDR001C, strain nth1, hits give low values) was 0.983 and the normalized growth (locus YDR069C, strain doa4, hits give low values) was 0.918. The normalized growth (locus YDR101C, strain arx1, hits give low values) was 1.05, the normalized growth (locus YDR137W, strain rgp1, hits give low values) was 1.18 [resistant] (active) and the normalized growth (locus YDR150W, strain NUM1, hits give low values) was 0.987. For the same compound, the normalized growth (locus YDR159W, strain sac3, hits give low values) was 1, the normalized growth (locus YDR162C, strain NBP2, hits give low values) was 0.95 and the normalized growth (locus YDR195W, strain ref2) was 1.05. It also gave a normalized growth (locus YDR297W, strain sur2, hits give low values) of 0.971, a normalized growth (locus YDR318W, strain mcm21, hits give low values) of 0.982 and a normalized growth (locus YDR334W, strain swr1, hits give low values) of 0.958. It also gave a normalized growth (locus YDR335W, strain msn5, hits give low values) of 0.969, a normalized growth (locus YDR388W, hits give low values) of 0.959 and a normalized growth (locus YDR392W, strain spt3, hits give low values) of 0.988. The normalized growth (locus YDR502C, strain sam2, hits give low values) was 0.996, the normalized growth (locus YEL003W, strain gim4, hits give low values) was 0.987 and the normalized growth (locus YEL037C, strain rad23, hits give low values) was 1. For the same compound, the normalized growth (locus YEL061C, strain CIN8 (second series), hits give low values) was 0.982, the normalized growth (locus YEL061C, strain CIN8, hits give low values) was 0.99 and the normalized growth (locus YER002W, strain NOP16, hits give low values) was 1.04. For the same compound, the normalized growth (locus YER015W, strain faa2, hits give low values) was 0.969, the normalized growth (locus YER016W, strain bim1, hits give low values) was 0.998 and the normalized growth (locus YER110C, hits give low values) was 0.984. For the same compound, the normalized growth (locus YER111C, strain swi4, hits give low values) was 0.993, the normalized growth (locus YER155C, strain BEM2 (second series), hits give low values) was 0.967 and the normalized growth (locus YER155C, strain BEM2, hits give low values) was 1.02. It also gave a normalized growth (locus YER167W, strain BCK2, hits give low values) of 0.999, a normalized growth (locus YFR010W, strain ubp6, hits give low values) of 0.95 and a normalized growth (locus YGL078C, strain dbp3, hits give low values) of 0.985. The normalized growth (locus YGL086W, strain mad1, hits give low values) was 1.01, the normalized growth (locus YGL167C, strain pmr1, hits give low values) was 0.976 and the normalized growth (locus YGL173C, strain kem1, hits give low values) was 1. The normalized growth (locus YGL227W, strain vid30, hits give low values) was 0.97, the normalized growth (locus YGL240W, strain doc1, hits give low values) was 1.02 and the normalized growth (locus YGL248W, strain PDE1, hits give low values) was 0.998. The normalized growth (locus YGL253W, strain hxk2, hits give low values) was 0.988, the normalized growth (locus YGR135W, strain pre9, hits give low values) was 0.919 and the normalized growth (locus YGR252W, strain gcn5, hits give low values) was 0.904. The normalized growth (locus YHR013C, strain ard1, hits give low values) was 0.945, the normalized growth (locus YHR027C, strain rpn1, hits give low values) was 0.953 and the normalized growth (locus YHR030C, strain SLT2, hits give low values) was 0.983 and 1.01. It also gave a normalized growth (locus YHR079C, strain IRE1 (second series), hits give low values) of 0.984, a normalized growth (locus YHR079C, strain IRE1, hits give low values) of 1.02 and a normalized growth (locus YHR094C, strain hxt1, hits give low values) of 0.99. It also gave a normalized growth (locus YHR129C, strain ARP1, hits give low values) of 0.993, a normalized growth (locus YHR142W, strain chs7, hits give low values) of 0.959 and a normalized growth (locus YHR200W, strain rpn10, hits give low values) of 0.998. The normalized growth (locus YIL066C, strain RNR3, hits give low values) was 0.974, the normalized growth (locus YIL073C, strain SPO22, hits give low values) was 0.94 and the normalized growth (locus YIL125W, strain kgd1, hits give low values) was 1.02. It also gave a normalized growth (locus YIR030C, strain dcg1, hits give low values) of 0.988, a normalized growth (locus YJL092W, strain hpr5, hits give low values) of 0.98 and a normalized growth (locus YJL095W, strain BCK1 (second series), hits give low values) of 0.98. The normalized growth (locus YJL095W, strain BCK1, hits give low values) was 0.903 and 1.02, the normalized growth (locus YJL115W, strain asf1, hits give low values) was 0.951 and the normalized growth (locus YJL129C, strain trk1, hits give low values) was 1.01. It also gave a normalized growth (locus YJL134W, strain LCB3, hits give low values) of 0.988, a normalized growth (locus YJL154C, strain vps35, hits give low values) of 0.979 and a normalized growth (locus YJL164C, strain tpk1, hits give low values) of 0.998. It also gave a normalized growth (locus YJL166W, strain qcr8, hits give low values) of 0.996, a normalized growth (locus YJL187C, strain SWE1 (second series), hits give low values) of 1.01 and a normalized growth (locus YJR043C, strain POL32, hits give low values) of 1.04. For the same compound, the normalized growth (locus YJR066W, strain TOR1, hits give low values) was 0.956 and the normalized growth (locus YJR075W, strain HOC1, hits give low values) was 0.982.
